PubChem BioAssay (NCI)
Compounds without any hit were thinned out: in the full panel of roughly 83,000, 20% have a hit.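 How to read the values: 0–100, growth inhibition (40 = 60% inhibited); 0, no net growth; -100 to 0, cell death (-40 = 40% of starting cells died; -100 = all dead).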 Active and inactive are the calls of the source. How the source made its calls: active means growth percent below 10; inactive means the rest.

tested on: COLO 205 colon; test: NCI-60 one-dose screen, 48 h (100 = growth as untreated, 0 = no growth, -100 = all killed); details: 10 µM unless noted

Row | SMILES | growth
1 | O=C(Nc1cc(F)cc2cccnc12)c1cnc(N2CCNCC2)cn1 | 13.9% (inactive)
2 | C=CCCC1(C)NC(=O)NC1=O (centres undefined) | 102% (inactive)
3 | CC(=O)Nc1ccc2nc3ccc(NC(C)=O)cc3[n+](-c3ccccc3)c2c1 | 109% (inactive)
4 | CCCCCN(CCCCC)CCCCCCCCN1CCCc2ccccc21 | 88.5% (inactive)
5 | O=C(O)c1cccc(CN2CCN(c3cc4c(cc3F)c(=O)c(C(=O)O)cn4C3CC3)CC2)c1O | 103% (inactive)

tested on: DU-145 prostate; test: as above; details: 10 µM unless noted

Row | SMILES | growth
6 | CCOc1ccccc1/C=N\Nc1ccc(S(=O)(=O)c2ccc(N/N=C/c3ccccc3OCC)cc2)cc1 | 109% (inactive)
7 | Nc1ccc(Cl)c([N+](=O)[O-])c1 | 107% (inactive)
8 | Oc1ccc(N=Nc2nccs2)c(O)c1 | 64% (inactive)
9 | O=C(N[C@@H]1CCCc2ccccc21)[C@H](CCC(=O)N1CCN(C2CCCCC2)CC1)N1C(=O)[C@@H](N2C(=O)OC[C@@H]2c2ccccc2)[C@H]1/C=C/c1ccccc1 | 57.9% (inactive)
10 | Cc1ccc(NC(=S)/N=c2/n(-c3ccccc3)nc3n2CCN3C2=NCCN2)cc1 | 111% (inactive)
11 | CCCCC1COc2cccc3c2N1C=C/C3=C\C(=O)n1ccc2ccccc21 (centres undefined) | 99.1% (inactive)
12 | COc1cc(C)cc2oc3oc(=O)c(-c4nc5ccccc5s4)cc3c(=O)c12 | 98.8% (inactive)
13 | O=C(Nc1ccccc1)Nc1ccc(C(=O)/C=C/c2ccc(N3CCCC3)cc2)cc1 | 94.7% (inactive)
14 | COc1cc(C)cc2oc3oc(=N)c(C(=O)c4ccccc4)cc3c(=O)c12 | 111% (inactive)
15 | CC[C@]12C=CCN3CC[C@@]4(c5ccc(OC)cc5N(C)[C@H]4[C@@](O)(C(=O)OC)[C@@H]1OC(=O)CCC(=O)N[C@H](Cc1c[nH]c4ccccc14)C(=O)OC)[C@@H]32 | -49.9% [100 µM] (active)
16 | CC(=O)OC[C@]12CC[C@@H]([C@@H](C)C(N)=O)[C@@H]1[C@H]1CC[C@@H]3[C@@]4(C)CC[C@H](OC(C)=O)C(C)(C)[C@@H]4CC[C@@]3(C)[C@]1(C)CC2 | -69.9% [100 µM] (active)
17 | O=c1c2c3c(sc2n2cnnc2n1Cc1ccccc1)CCCC3 | 106% (inactive)
18 | COc1cc2c(c(OC)c1)C1c3cc(OC)ccc3NC(=O)N1CC2 (centres undefined) | 102% (inactive)
19 | O=c1cc(-c2ccccc2)oc2cc(OCc3cn(Cc4ccc(F)cc4)nn3)cc(O)c12 | 65.8% [100 µM] (inactive)
20 | CCN(CC)c1ccc2cc(NC(=O)OCCNC(=O)CCNC(=O)[C@H](CC(C)C)NC(=O)C(C)(C)NC(=O)C(C)(C)NC(=O)[C@H](CC(C)C)NC(=O)CCNC(=O)C(C)(C)NC(=O)[C@H](CC(C)C)NC(=O)CCNC(=O)[C@@](C)(CC)NC(=O)[C@H](C)NC(=O)CCNC(=O)C(C)(C)NC(=O)[C@H](C)NC(=O)[C@@H]3CCCN3C(=O)[C@@](C)(CC)NC(=O)[C@H](Cc3ccccc3)NC(=O)C3CCCN3C(=O)C(C)(C)NC(=O)C3CCCN3C(=O)C(C)(C)NC(C)=O)c(=O)oc2c1 (some centres undefined) | -100% (active)
21 | CCCCCCCCCCCCCC[n+]1cccc(C(N)=O)c1 | 27.8% (inactive)
22 | CCOC(CNC(=O)c1cccc([N+](=O)[O-])c1)OCC | 100% (inactive)
23 | COc1ccc(/C=C/C=C\C(=O)c2ccc(-n3ccnc3)cc2)cc1 | 98% (inactive)
24 | CCNc1cc2c(cc1Br)-c1ccccc1C2=O | 97.7% (inactive)
25 | C[n+]1c(-c2ccccc2)c2cc(N)ccc2c2ccccc21 | 43.8% (inactive)
26 | C/C=C/C1OC23CCCCC2C(C#N)(C(=N)O3)C1(C#N)C#N (centres undefined) | 95.1% (inactive)
27 | Fc1cc2[nH]ncc2c2c3c(c(-c4cn[nH]c4)nc12)CCCC3 | 7.37% (active)
28 | CCOC(=O)c1nn(C2CCCCO2)c2ccc(NC(=O)CN3CCCC3)cc12 (centres undefined) | 104% (inactive)
29 | Nc1nnc(CSc2nnc3n(Cc4ccccc4)c(=O)c4c5c(sc4n23)CCCC5)s1 | 110% (inactive)
30 | O=S(=O)(NCc1ccccc1)c1ncnc2nc[nH]c12 | 111% (inactive)
31 | c1cc2ccc1CNCCN1CCNCc3ccc(cc3)Oc3ccc(cc3)CNCCN(CCNCc3ccc(cc3)O2)CCNCc2ccc(cc2)Oc2ccc(cc2)CNCC1 | -88.6% (active)
32 | CS(=O)(=O)c1cccnn1 | 97.6% (inactive)
33 | N=C(N)c1ccc(-c2ccc(-c3ccc(-c4cccs4)s3)s2)cc1F | 107% (inactive)
34 | CCCSc1nc(N)nc2nc[nH]c12 | 119% (inactive)
